From PubChem BioAssay (NCI)
Where “and” joins values, the source holds several entries; their conditions need not be identical. Equal entries are not always repeated. The panel holds about 79,000 compounds, 15% with a hit somewhere; the sample as a whole holds those more often. The source holds several records for some structures; these can differ, active in one and inactive in another. Calls of active or inactive are those of the source. Rule as the data show it: active = growth inhibition above about 70%; inactive = the rest.

Assay: NCI Yeast Anticancer Drug Screen. Data for the cln2 rad14 strain (AID 165);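 also: 0% = growth equal to vehicle treated cultures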
Details: S. cerevisiae cln2 rad14 strain, stronger effect = higher value
Experimental: Growth inhibition of yeast strains with defined genetic alterations is measured as a screen for potential anti-cancer activity. Selected strains with alterations in DNA damage repair or cell cycle control were exposed to compounds and growth inhibition was measured relative to vehicle treated controls. The strain used in this assay is cln2 rad14

[1] = at 5.0 µM (retest, dose inferred, filed as 0.5)
[2] = at 50.0 µM (retest, dose inferred, filed as 5.0)

Row | Compound | growth inhibition [1] | growth inhibition [2] | growth inhibition (at 50.0 µM)
1 | NNC(=O)CCc1cc2ccccc2c2ccccc12 | 11% (inactive) | 98% (active) | 98% (active)
2 | CN(C)CCCCN1c2ccccc2Sc2ccc(N=[N+]=[N-])cc21 | 8% (inactive) | 99% (active) | 89.5% (active)
3 | Cc1ccccc1N=Cc1cc(Cl)ccc1O | -32% (inactive) | -16% (inactive) | -13.1% (inactive)
4 | C=C1CC(CCCl)(c2ccccc2)OC1=O (configuration not stated) | 18% (inactive) | 93% (active) | 90.9% (active)
5 | O=[N+]([O-])c1cc(S(=O)(=O)Nc2ccccc2)ccc1Nc1ccccc1 | 68% (inactive) | 91% (active) | 80.2% (active)
6 | Cc1sc2ccc3ccccc3c2[n+]1C | 47% (inactive) and -10% (inactive) | 32% (inactive) and 15% (inactive) | 87.2% (active) and 77.2% (active)
7 | CC12C(=O)OC(=O)C(c3ccccc31)c1ccccc12 | 9% (inactive) | 5% (inactive) | 76.2% (active)
8 | CCCCCCN(CCCCCC)CC(O)c1ccnc2ccc(OC)cc12 (configuration not stated) | -12% (inactive) | 26% (inactive) | -8.6% (inactive)
9 | CC(=O)OCC(C)Cc1cc2c(cc1Br)OCO2 (configuration not stated) | -1% (inactive) | 12% (inactive) | 4.65% (inactive)
10 | Oc1ccc(-c2nc(-c3ccc(F)cc3)c(-c3ccc4ccccc4n3)[nH]2)cc1 | 13% (inactive) | -33% (inactive) | 90.6% (active)
11 | CCCCOCn1c(=O)[nH]c(=O)c2cc(Br)ccc21 | 32% (inactive) | 86% (active) | 17.8% (inactive)
12 | CCOC(=O)CC1(C(=O)OCC)c2[nH]c3ccccc3c2CCN1Cc1ccccc1 (configuration not stated) | -4% (inactive) | -4% (inactive) | 74% (active)
13 | Cc1cc(N(CCOS(C)(=O)=O)CCOS(C)(=O)=O)ccc1C=Nc1ccc(-c2nc(Cc3ccccc3)sc2C)cc1 | 29% (inactive) and 0% (inactive) | -12% (inactive) and 35% (inactive) | 86.2% (active) and 27.1% (inactive)
14 | COc1cc(/C=C2\NC(=O)N(/C=C3\C(=O)Oc4ccccc4C3=O)C2=O)ccc1O | 38% (inactive) | 94% (active) | 90% (active)
